High-throughput results (PubChem)
FLuc inh = Photinus pyralis luciferase inhibition | hit rate 2.5% among 76,000 | purified P. pyralis luciferase, luminescence, biochemical | Potency, µM (titrated, usually from 115 µM), hits mostly inhibitors | AID 1347043; note: nearly all actives have a fitted effect of over 65% in size
Target sequence (P08659 whole entry, looked up): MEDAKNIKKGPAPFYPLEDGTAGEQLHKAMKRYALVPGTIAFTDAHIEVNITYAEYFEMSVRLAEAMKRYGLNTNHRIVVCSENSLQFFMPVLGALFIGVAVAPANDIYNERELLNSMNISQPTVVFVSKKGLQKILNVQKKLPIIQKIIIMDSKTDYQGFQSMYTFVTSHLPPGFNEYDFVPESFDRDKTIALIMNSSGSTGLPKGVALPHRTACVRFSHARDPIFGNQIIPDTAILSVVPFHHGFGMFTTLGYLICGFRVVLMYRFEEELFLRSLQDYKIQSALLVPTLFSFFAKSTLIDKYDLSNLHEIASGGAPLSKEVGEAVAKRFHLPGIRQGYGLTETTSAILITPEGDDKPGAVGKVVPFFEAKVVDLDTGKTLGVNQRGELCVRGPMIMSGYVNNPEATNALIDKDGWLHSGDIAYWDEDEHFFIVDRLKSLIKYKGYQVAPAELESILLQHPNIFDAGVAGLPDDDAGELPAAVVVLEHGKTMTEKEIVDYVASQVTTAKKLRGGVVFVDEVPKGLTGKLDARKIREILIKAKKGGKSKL
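Inhibitors were tested against purified firefly luciferase in a biochemical, low-substrate format (both substrates at 10uM) and luminescence measured with a CCD imager.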
HEK cytotox = kills HEK 293 cells; Potency, µM (top dose mostly 115 µM), inactives show at the highest dose activity change, negative = cytotoxicity, actives largely listed as inhibitors; hit rate 6.6% among 94,000; HEK 293 viability, ATP luminescence (CellTiter-Glo), 48-72 h; AID 1345083; note: nearly all actives have a fitted effect of over 60% in size
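Cells seeded first (HEK 293, 250 cells/well), then compound added by pintool. Incubation ran 48 or 72 hr at 37 degree Celsius. CellTiter-Glo was added and luminescence imaged after 10 min at room temperature.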
hNpr1 antagonist = human Npr1 receptor antagonism. P16066. HEK293 hNpr1 GloSensor cGMP, ANP-stimulated luminescence. Potency, µM (doses to about 46.3 µM), for the others: at the top dose activity change, negative = inhibition, hits mostly inhibitors. hit rate 1.6% among 76,000. AID 1347048; calls by dose curve; note: nearly all actives have a fitted effect of over 60% in size
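HEK293 cells stably expressing human Npr1 and cGMP GloSensor pGS-40F, loaded 2 h with 2% GloSensor reagent, given compound 30 min at room temperature. Luminescence read before and 20 min after 0.1 nM hNppA.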
NIH3T3 tox = NIH 3T3 cell cytotoxicity | NIH 3T3 viability, CellTiter-Glo ATP luminescence, 48-72 h | Potency, µM (highest dose often 96.7 µM), without a hit: at the highest dose activity change, negative = cytotoxicity, hits mostly inhibitors | hit rate 4.3% among 94,000 | AID 1345082; note: nearly all actives have a fitted effect of over 55% in size
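Cells were seeded at 400 per well, treated with pin-transferred compound, and kept 48 or 72 hr at 37 °C before CellTiter-Glo addition and luminescence imaging of cellular ATP.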
* = called active by the depositor; i = inactive; ? = inconclusive; . = not tested or not shown; [ ] = remark or other dose. Compounds with a hit are over-represented: about 11% of the library has one in this group of screens. Unless noted, calls come from the whole dose curve; as a rule, active = well fitted curve in the direction sought with a large enough effect; inconclusive = small, poorly fitted or top-dose-only effect, or another doubt; inactive = no such curve, though single readings can be large; an effect the other way counts as inactive or inconclusive. % is set by controls: 0 for no effect and ±100 for the full control effect; potency is the fitted concentration of half-maximal effect.

SMILES | FLuc inh | HEK cytotox | hNpr1 antagonist | NIH3T3 tox
COCC1CN(C2CCC2)CC12CCN(C(=O)Cc1ccccc1OC)CC2 (configuration not stated) | i | ? | -19.5% | ?
CC(=O)Nc1ccc(CN[C@@H]2CO[C@H](CNC(=O)NC(C)C)[C@H]2O)cc1 | i | -10.8%[172 µM] | 0.5%[70.6 µM] | -8.5%[138 µM]
COCCNC(=O)Cc1c[nH]c2ncc(-c3ccccc3)cc12 | i | -16.5%[172 µM] | -0.3%[70.6 µM] | ?
O=C(CCc1ccnc(N2CCOCC2)c1)NCCN1CCc2ccccc2C1 | i | -0.3% | -18.8% | -7.2%
CCc1ccc(C(=O)Nc2cccc(-c3nnc4n3CCCC4)c2)cc1 | 22.4µM* | ? | ? | ?
COCC(=O)NC1CCC12CCN(S(=O)(=O)c1ccccc1)CC2 (configuration not stated) | . | i | . | -20.1%
COc1ccccc1-c1ccc(CN2CCCCC2C(=O)NCc2ccc(F)cc2F)cc1 (configuration not stated) | . | 20µM* | . | ?
O=C(c1nc2sccn2c1-c1ccc(F)cc1)N1CCCCC1 | . | -4.3%[172 µM] | . | -21.6%[138 µM]
NC1CCc2nn(CC(=O)NCc3ccc4c(c3)OCO4)c(=O)n2CC1 (configuration not stated) | i | i | 2.0% | i
COc1ccc(-c2noc(-c3cccn3CC(=O)Nc3cccc(C#N)c3)n2)cc1F | i | ? | -0.2% | -19.4%
O=C(CCc1c[nH]c2ccccc12)NC1CCCc2c1[nH]c1ccc(F)cc21 (configuration not stated) | i | ? | 3.5% | 39.8µM*
CC(C)NC(=O)N1CC(C(=O)NCC2CC2)CC(c2ccccc2)C1 (configuration not stated) | i | -29.7% | 5.9% | -13.1%
O=C1COc2ccc(OCc3ccccc3)nc2CN1Cc1ccccc1F | i | ? | ? | 100µM*
COc1ccc(-c2nc(C3CC3)nc3c2CCN(C(=O)c2ccccc2OC)CC3)cc1 | . | ? | . | -37.7%
CN1CC(=O)N(C2CCCC2)Cc2c(NC3CCCC3)ncnc21 | . | -1.9%[172 µM] | . | ?
N#Cc1cccc(CN2CCc3nc(C(=O)Nc4cccc(C(F)(F)F)c4)oc3CC2)c1 | ? | ? | 11.2µM* | ?
CC(C)(C)CN1CCOC[C@H]1c1ncc(-c2ccccc2)[nH]1 | i | 79.4µM* | -12.2%[70.6 µM] | ?
Cc1cccc(CN2CCCC(O)(CN3CCC(C)CC3)C2=O)c1 (configuration not stated) | i | 0.1% | 1.8% | -10.3%
CCOc1ccccc1C(=O)N1CCC2(CC1)NC(=O)N(Cc1ccccc1)C2=O | i | -21.5% | 3.5% | -19.9%
Cc1ccc(C2c3cc(OCc4nc(C(=O)N5CCCC5)co4)ccc3CCN2C(=O)C2CC2)cc1 (configuration not stated) | i | 39.8µM* | -2.0% | ?
Cn1ccc2c(C(=O)NCCC(N)=O)nc(-c3cccc(C(F)(F)F)c3)cc21 | i | 89.1µM* | 3.4%[70.6 µM] | ?
CCCCc1ccc(NC(=O)CN2C(=O)NC(c3ccc(C)cc3)C3=C2COC3=O)cc1 (configuration not stated) | i | 44.7µM* | -14.1% | ?
O=C(c1ccco1)N1CCc2c(nc(-c3ccc(F)cc3)[nH]c2=O)C1 | i | 2.9% | -11.5% | ?
O=C(NC1CN(c2ccnc3ccnn23)C1)c1ccccc1 | . | ? | . | -19.1%
CC#CCn1cc2c3c(cccc31)[C@H](CC(C)C)N[C@H](C(=O)NC1CC1)C2 | i | 89.1µM* | -11.1%[70.6 µM] | ?
SMILES | FLuc inh | HEK cytotox | hNpr1 antagonist | NIH3T3 tox
C=CCOC(=O)Nc1nc2c(s1)C[C@@H]1[C@](C)(CO)[C@H](O)CC[C@@]1(C)[C@@H]2CC(=O)N1CCCCC1 | i | -16.0% | -3.8% | -15.5%
Cc1ccc(NC(=O)N2Cc3[nH]cnc3C[C@H]2c2nc(-c3cccc([N+](=O)[O-])c3)no2)cc1 | i | ? | -21.1% | ?
C=CCOc1c(OC)ccc2c1CN(CC1CC1)C(=O)CCN2C[C@@H](O)COCc1ccccc1 | . | 44.7µM* | . | ?
Cc1cc(C)c(S(=O)(=O)N2CCCC(Cn3cc(CO)nn3)C2)c(C)c1 (configuration not stated) | i | -22.3% | 11.7% | -27.5%
Cc1ccc(CN2C[C@H]3CN(Cc4ccc(OC(F)(F)F)cc4)CCN3C2=O)cc1 | i | 70.8µM* | ? | 50.1µM*
OCc1ccc(CN2C[C@H](O)C[C@H]2c2nc(-c3ccc4c(c3)OCO4)no2)o1 | 17.8µM* | -16.3%[172 µM] | -13.0%[70.6 µM] | -27.9%[174 µM]
COc1ccccc1-c1ccc(CN2CCCCC2C(=O)NCc2ccc3c(c2)OCO3)cc1 (configuration not stated) | . | 25.1µM* | . | ?
CCOCCCNC(=O)c1nnn2cc(-c3ccccc3)[nH]c(=O)c12 | i | 6.9% | 0.1% | ?
COc1ccc(-c2noc([C@@H]3Cc4nc[nH]c4CN3C(=O)c3ccc(F)cc3)n2)cc1 | ? | ? | -10.5%[70.6 µM] | ?
COc1cccc(C(=O)N2CCC(N3C(=O)c4c(c(C)nn4-c4ccccc4)C3C)CC2)c1 (configuration not stated) | . | 39.8µM* | . | ?
Cc1ccc(-c2cc(C(=O)NCc3cccc(Cl)c3)c3cnn(C)c3n2)c(C)c1 | . | 31.6µM* | . | ?
CNC(=O)c1nc2cccnc2n(C2CC2)c1=O | . | -1.1%[172 µM] | . | i
O=C(NCc1cccs1)c1cccc2c1CCN2C(=O)c1ccc(F)cc1 | i | ? | -14.0% | -26.5%
CNC(C)c1ccc(Oc2ccccc2)cc1 (configuration not stated) | . | 100µM* | . | 79.4µM*
Cn1ncc2c(C(=O)NCc3cccc(Cl)c3)cc(C(C)(C)C)nc21 | . | 50.1µM* | . | ?
O=C(Cc1c[nH]c2ncc(-c3cccc(CO)c3)cc12)N1CCOCC1 | i | ? | -21.7%[70.6 µM] | ?
O=C(c1cc(COc2ccccc2F)[nH]n1)N1CCOCC1 | 31.6µM* | i | -1.3% | -4.3%
O=C(NC1CCCCC1)N[C@H]1CO[C@H]2[C@@H]1OC[C@@H]2n1cc(-c2ccccn2)nn1 | i | -17.8%[172 µM] | -2.7%[70.6 µM] | -17.7%[138 µM]
Cc1ccc(Nc2ccnc(N3CCC(C(=O)NC4CC4)CC3)n2)cc1 | . | ? | . | 35.5µM*
O=[S+]([O-])(c1cccc(C(F)(F)F)c1)N1CCN(Cc2ccccc2-c2cccnc2)CC1 | . | ? | . | 35.5µM*
COc1ccc(C(=O)N2CCCC(N3C(=O)c4c(c(C)nn4-c4ccccc4)C3C)C2)cc1 (configuration not stated) | . | ? | . | 14.1µM*
Cc1ccc(-c2noc([C@@H]3C[C@@H](O)CN3Cc3nc4ccccc4n3C)n2)cc1F | i | -6.5%[172 µM] | -3.4%[70.6 µM] | -27.7%[174 µM]
COCc1ccc2c(c1)c(OC(C)(C)C(=O)NCc1ccncc1)nn2Cc1cccc(OC)c1 | i | ? | 3.8% | 10µM*
O=C(N[C@@H](Cn1cc(Cl)c(=O)[nH]c1=O)C(=O)O)C1CCC1 | i | -1.1%[172 µM] | 0.0%[70.6 µM] | -20.2%[174 µM]
Cn1ncc2c(C(=O)NC3CCN(Cc4ccccc4)CC3)cc(-c3ccc(C(F)(F)F)cc3)nc21 | . | -2.1% | . | -20.8%
O=C(NCc1cccc(Cl)c1)c1cc(-c2cccc(C(F)(F)F)c2)c2nncn2n1 | . | -25.0% | . | -20.5%
O=C(NC1CCCCC1)C1(CCO)CC12CCOCC2 (configuration not stated) | . | 0.0% | . | -6.0%
COc1ccc(NC(=O)c2ccc3c(c2)NC(C)(COc2ccccc2)CO3)cn1 (configuration not stated) | i | ? | ? | ?
COc1ccc(-c2ccc(C(=O)N3CCN(C(=O)NC4CCCC4)CC3)cc2)nn1 | . | i | . | i
